# Source: PubChem BioAssay (National Center for Advancing Translational Sciences (NCATS))
# BAZ2B inh – BAZ2B (human) inhibition. Q9UIF8. AlphaScreen BAZ2B-H3K14Ac peptide displacement. Potency, µM (titrated, usually from 114 µM), without a hit: top-dose activity change, negative = inhibition, hits mostly inhibitors. 360,000 compounds, 4.4% hits; also: % is scaled to controls: 0 for no effect and ±100 for the full control effect; nearly all actives have a fitted effect of over 60% in size
#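 BAZ2B 50 nM plus b-H3(5-23)K14Ac 50 nM, PBS pH 7.4/0.01% Tween-20, 30 min RT; compound added (max 110 uM), 30 min RT; streptavidin donor/Ni-chelate acceptor beads 10 ug/mL final, 20 min dark; AlphaScreen read.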
# PLK1 PBD inh – inhibitors of human PLK1 polo-box domain binding | Plk1 PBD binding of FITC phosphopeptide, fluorescence polarization | Potency, µM, inactives show max response, negative = inhibition, most hits filed as inhibitors | 360,000 compounds, 2.8% hits; also: series mostly up to about 57 µM; % is scaled to controls: 0 for no effect and ±100 for the full control effect; nearly all actives have a fitted effect of over 65% in size
# 12-LOX inh – ALOX12 (human) lipoxygenase inhibition; purified 12hLO, xylenol orange hydroperoxide absorbance; AID 1671190; P18054; Potency, µM (titrated, usually from 108 µM), for inactives: at the top dose activity change, negative = inhibition, most hits filed as inhibitors; 580,000 compounds, 1.1% hits; also: % is scaled to controls: 0 for no effect and ±100 for the full control effect
#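 Hydroperoxide product was detected by ferrous iron/xylenol orange as the 573 to 405 nm absorbance ratio. Arachidonic acid at 40 uM (final) was turned over for 30 min at room temperature by 150 nM human 12hLO, pH 7.0 Hepes buffer, after 15 min compound preincubation.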
# G9a block – inhibitors of human histone lysine methyltransferase G9a | G9a H3K9 monomethylation, AlphaScreen, 2 h | Potency, µM (titrated, usually from 102 µM), for the others: top-dose activity, negative = inhibition, most hits filed as inhibitors | 350,000 compounds, 8.8% hits; also: % is scaled to controls: 0 for no effect and ±100 for the full control effect; nearly all actives have a fitted effect of over 75% in size
# Target sequence (Q96KQ7 913-1193 limits assumed): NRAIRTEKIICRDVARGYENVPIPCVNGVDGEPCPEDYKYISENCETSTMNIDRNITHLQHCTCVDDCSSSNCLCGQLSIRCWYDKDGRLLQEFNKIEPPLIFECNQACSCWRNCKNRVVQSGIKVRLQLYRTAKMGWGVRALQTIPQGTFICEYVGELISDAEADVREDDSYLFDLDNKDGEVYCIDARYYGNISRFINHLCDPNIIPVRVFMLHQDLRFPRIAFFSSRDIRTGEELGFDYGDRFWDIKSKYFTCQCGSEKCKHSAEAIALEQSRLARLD
#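 Methyltransferase reactions run at room temperature for 2 h (20 nM enzyme, 500 nM biotin-H3K9 peptide, 20 uM SAM) after a 15 min compound preincubation; product detected by AlphaScreen beads and anti-H3K9me1 antibody.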
# JMJD2A Tudor inh – inhibitors of human JMJD2A Tudor domain. O75164. AlphaScreen JMJD2A-Tudor / H3K4me3 peptide binding. Potency, µM (titrated, usually from 114 µM), for inactives: top-dose activity change, negative = inhibition, usual class: inhibitors. 390,000 compounds, 4.4% hits. AID 504339; also: % is scaled to controls: 0 for no effect and ±100 for the full control effect; nearly all actives have a fitted effect of over 50% in size
# HP1b chromo inh – blocks HP1-beta chromodomain binding to methylated histone tails | P83916 | AlphaScreen HP1-beta / biotin-H3K9me3 peptide binding | Potency, µM (highest dose often 114 µM), for the others: at the highest dose activity change, negative = inhibition, most hits filed as inhibitors | 390,000 compounds, 0.56% hits; also: nearly all actives have a fitted effect of over 70% in size
# Target sequence (P83916 whole entry, looked up): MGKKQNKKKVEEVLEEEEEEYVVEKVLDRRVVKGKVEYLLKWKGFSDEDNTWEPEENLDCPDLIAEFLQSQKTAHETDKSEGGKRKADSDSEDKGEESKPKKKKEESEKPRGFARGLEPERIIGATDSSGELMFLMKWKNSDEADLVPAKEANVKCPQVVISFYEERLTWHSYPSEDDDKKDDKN
#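 Compound inhibition of the preformed complex between 50 nM HP1-beta and 50 nM biotinylated H3K9me3 peptide was read by AlphaScreen. Buffer was PBS pH 7.4 with 0.01% Tween-20. Incubations ran 30 min at room temperature, with 10 ug/mL donor/acceptor beads.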
# Active calls of the source: *; ? = inconclusive; . = not tested or not shown; [ ] = remark or other dose. An excerpt weighted towards active compounds, which were near 9% of everything screened. Calls follow the shape of the dose curve; as a rule, active = well fitted curve in the direction sought with a large enough effect; inconclusive = small, poorly fitted or top-dose-only effect, or another doubt; inactive = no such curve, though single readings can be large; an effect the other way counts as inactive or inconclusive. Potency is read from the fitted curve at half-maximal effect.
SMILES,BAZ2B inh,PLK1 PBD inh,12-LOX inh,G9a block,JMJD2A Tudor inh,HP1b chromo inh
Cc1cc(NC(=O)CCOc2ccc(F)cc2)no1,-8.8%,-21.7%,0.0%,56.2µM*,-0.7%,35.8%
O=C(CSc1nc2sc3c(c2c(=O)n1-c1ccccc1)CCCC3)N/N=C/c1ccccc1C(=O)O,?,-14.3%,.,79.4µM*,?,15.2%
COc1ccccc1N(C)S(=O)(=O)c1ccc(C(=O)NCC(C)C)cc1,-21.5%,2.5%,-2.4%,3.2%[12.7 µM],-13.4%,37.2%
CCOc1ccccc1CNCc1ccc(C(=O)O)cc1,-37.0%,-7.9%,-7.8%,-31.4%,-9.9%,-5.5%
Cc1noc(NS(=O)(=O)c2ccc(N/C=C/C(=O)c3ccc4c(c3)OCO4)cc2)c1C,?,-12.8%,-10.4%,79.4µM*,-21.4%,11.6%
CC(=O)C1=C(C)NC(SCSc2ccccc2)=C(C#N)C1c1cccnc1 (centres undefined),1.8%,0.0%,.,?,-31.4%,40.7%
COc1ccc(Nc2sc(C(=O)c3ccccc3)c(N)c2C(=O)Nc2cc(C)ccc2C)c(OC)c1,-37.0%,.,-1.7%,-48.9%[59 µM],?,?
CC1=NN(C(=O)CSCc2ccccc2)C(O)(c2ccc(Cl)cc2)C1 (centres undefined),-3.1%,-5.9%,-3.3%,16.1%,-8.9%,34.1%
Cc1ccc(NS(=O)(=O)c2cc3[nH]c(=O)c(=O)[nH]c3cc2C)cc1N(C)C,-29.7%,.,?,-28.5%[59 µM],-19.5%,5.0%
COCCn1c(=N)c(C(=O)NCc2ccco2)cc2c(=O)n3ccccc3nc21,-7.1%,-5.8%,15.0%,56.2µM*,-31.2%,7.6%
Cc1cc(C)c(NC(=O)Cn2c(=O)n(Cc3ccc4c(c3)OCO4)c(=O)c3ccc(C(=O)NC4CCCCC4)cc32)c(C)c1,.,.,-20.8%,-4.0%[59 µM],-14.0%,2.8%
Fc1ccccc1/C=C/c1ccc2ccccc2n1,171.4%,-2.2%,10.2%,65.9%[59 µM],270.5%,408.5%
COc1ccc(CN2CCN(c3ncnc4sc5c(c34)CC(C)CC5)CC2)cc1F (centres undefined),-18.1%,.,-4.0%,?,-8.3%,36.4%
COc1cccc(/C=N/NC(=O)c2ccc(=O)[nH]n2)c1O,50.1µM*,4.2%,5.5%,-4.2%,79.4µM*,48.7%
Cc1c(Cl)cccc1NC(=O)COC(=O)c1c2c(nc3ccccc13)CCN(Cc1ccccc1)C2,-36.2%,-4.8%,-12.0%,-32.1%[59 µM],-30.3%,12.0%
c1ccc(-c2nc(NCC3CCCO3)c3ccccc3n2)nc1 (centres undefined),?,-6.3%,0.0%,11.1%[59 µM],89.1µM*,53.5%
COC(=O)[C@@]1(Cc2ccc(F)cc2)[C@H]2c3cc(C(=O)N(C)C)n(CCc4ccccn4)c3C[C@H]2CN1C(=O)c1ccccc1,?,2.0%,?,?,-13.7%,21.4%
O=C(Nc1ccc(N2CCCC2)c(Cl)c1)c1cccnc1,4.8%,-3.0%,17.8%,8.91µM*,-31.2%,1.5%
O=C(Oc1ccccc1C(=O)N1CCOCC1)c1cccc(Br)c1,-4.7%,0.1%,?,-3.7%,-10.6%,38.0%
O=C(Oc1nsnc1N1CCOCC1)c1ccccc1,-4.2%,23.8µM*,-26.5%,35.5µM*,-34.6%,-23.4%
COc1cc(C(=O)NC(c2ccccc2)c2ccccc2)cc(OC)c1C,?,-8.3%,.,50.1µM*,-5.7%,15.3%
O=C(NC(=S)Nc1ccccc1C(=O)O)c1ccc2ccccc2c1,-22.3%,?,25.1µM*,28.2µM*,-26.6%,-15.3%
CCN(CC(=O)Nc1c(F)cccc1F)C(=O)c1ccc(N2CCCC2)c([N+](=O)[O-])c1,-34.3%,-6.4%,-1.7%,-38.1%,-26.2%,-0.9%
COc1ccc(-n2nc3cc(N)c(Br)cc3n2)cc1,-2.6%,-14.3%,-8.3%,16.6%[0.501 µM],-16.6%,-1.6%
O=[N+]([O-])c1c(NCCCO)cc(Sc2ccc(Cl)cc2)c2nonc12,-4.0%,2.38µM*,-1.7%,?,-24.8%,22.5%
O=C(COC(=O)c1ccccc1C(=O)c1ccccc1)NCc1ccc(F)cc1,-1.5%,23.8µM*,?,-8.1%[12.7 µM],?,-9.5%
COc1ccc(/C=C2\NC(=S)N(CC3CCCO3)C2=O)c(OC)c1C (centres undefined),?,-2.0%,?,50.1µM*,-31.5%,16.7%
COc1ccc(OC)c(NC(=O)c2c(NCc3cccs3)sc3c2CCCCC3)c1,22.4µM*,.,?,11.2µM*,?,-1.2%
